The full data set covers some 8,800 targets. This sample favours those with a hit. About 0.5% of all pairs of compound and target were hits.
Columns and labels:
Assay in all cases: log2 fold change, soluble protein after heating vs DMSO (PISA); higher = thermal stabilisation; K562 lysate, 10 uM; active = over 0.2 and 3.5 SD of the protein, either way, in both replicates (recomputed)
ibrutinib = compound: C=CC(=O)N1CCC[C@@H](n2nc(-c3ccc(Oc4ccccc4)cc3)c3c(N)ncnc32)C1 [ibrutinib]
Procedure, shortened: (§1)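 Dounce homogenisation of K562 pellets in PBS pH 7.4 with 1 mM MgCl2 produced a crude extract, used at 1 mg/mL protein. Exposure to 10 μM compound lasted 30 min, and aliquots were then heated for 3 min across 48°C-58°C, pooled and brought to 0.5% NP-40 at 4°C. The supernatant after 21,000xg for 90 min was quantified by TMTpro 16plex LC-MS/MS with channel sums equalised. Duplicate values are given as log-two fold change in thermal stability relative to solvent controls.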

[1] = compound: CC(=O)c1cnc2ccc(-c3cc(Cl)c(O)c(Cl)c3)nc2c1N[C@H]1CC[C@H](CN(C)C)CC1
Procedure, shortened: as §1

ralimetinib = compound: CC(C)(C)Cn1c(N)nc2ccc(-c3[nH]c(C(C)(C)C)nc3-c3ccc(F)cc3)nc21 [ralimetinib]
Procedure, shortened: as §1

[2] = compound: CC(C)(O)CC(=O)NCCn1ccc2ncnc(Nc3ccc(Oc4cccc(C(F)(F)F)c4)c(Cl)c3)c21
Procedure, shortened: as §1

[3] = compound: CC(C)C1=C2N=C(C=C(N2N=C1)NCC3=CC=CC=C3)NCCCCCCN
Procedure, shortened: as §1

[4] = compound: CC1=C(C(CC(=O)N1)C2=CC=C(C=C2)C(F)(F)F)C(=O)NC3=C(C=C4C(=C3)C=NN4)F
Procedure, shortened: as §1

[5] = compound: CC1=C(C2=C(C=C1)C(=O)C3=CC=CC=C3N2CCCN)C
Procedure, shortened: as §1

[6] = compound: CC1=C(C=C(C=C1)NC(=O)C2=CC(=CC=C2)C(C)(C)C#N)NC3=CC4=C(C=C3)N=CN(C4=O)C
Procedure, shortened: as §1

[7] = compound: CC1=C(C=C(C=C1)NC(=O)C2=CC(=CC=C2)N(C)C)NC(=O)C3=CC=C(C=C3)O
Procedure, shortened: as §1

[8] = compound: CC1=CC=C(C=C1)SC2=C3C=C(SC3=CN=C2)C(=O)N
Procedure, shortened: as §1

Measured: log2 fold change

SRSF7 (UniProt Q16629)
inactive: ibrutinib -0.114 | [1] -0.071 | ralimetinib 0.074 | [2] -0.004 | [3] 0 | [4] -0.005 | [5] -0.023 | [6] -0.037 | [7] 0.02 | [8] -0.079

SVIP (UniProt Q8NHG7)
Chain of UniProt Q8NHG7 (Q8NHG7 whole entry, looked up): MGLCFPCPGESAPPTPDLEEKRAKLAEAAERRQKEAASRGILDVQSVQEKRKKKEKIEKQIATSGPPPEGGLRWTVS
inactive: ibrutinib 0.088 | [1] -0.031 | ralimetinib 0.01 | [2] -0.062 | [3] -0.017 | [4] -0.029 | [5] -0.014 | [6] 0.075 | [7] 0.017 | [8] -0.019

SH3GL3 isoform 3 (UniProt Q99963)
Chain of UniProt Q99963 (Q99963 whole entry, looked up): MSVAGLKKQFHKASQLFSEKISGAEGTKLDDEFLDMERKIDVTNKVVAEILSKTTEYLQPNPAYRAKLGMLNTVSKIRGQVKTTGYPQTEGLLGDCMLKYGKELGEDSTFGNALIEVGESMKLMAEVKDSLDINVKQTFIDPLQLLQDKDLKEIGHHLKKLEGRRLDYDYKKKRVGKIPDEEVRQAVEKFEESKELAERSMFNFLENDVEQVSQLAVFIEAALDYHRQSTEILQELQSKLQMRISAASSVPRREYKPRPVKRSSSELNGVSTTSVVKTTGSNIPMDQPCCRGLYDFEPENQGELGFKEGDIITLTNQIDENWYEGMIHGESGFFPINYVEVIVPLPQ
inactive: ibrutinib 0.042 | [1] -0.104 | ralimetinib -0.014 | [2] 0.004 | [3] 0.001 | [4] -0.017 | [5] -0.045 | [6] 0.027 | [7] 0.042 | [8] -0.102

SRSF2 (UniProt Q01130)
inactive: ibrutinib 0.021 | [1] -0.009 | ralimetinib 0.034 | [2] -0.065 | [3] -0.013 | [4] -0.021 | [5] -0.015 | [6] 0.016 | [7] 0.028 | [8] -0.018

SMN1 (UniProt Q16637)
inactive: ibrutinib -0.085 | [1] -0.028 | ralimetinib 0.01 | [2] -0.01 | [3] 0.002 | [4] 0.001 | [5] -0.018 | [6] 0.018 | [7] 0.137 | [8] -0.045

SLC20A1 (UniProt Q8WUM9)
Chain of UniProt Q8WUM9 (Q8WUM9 whole entry, looked up): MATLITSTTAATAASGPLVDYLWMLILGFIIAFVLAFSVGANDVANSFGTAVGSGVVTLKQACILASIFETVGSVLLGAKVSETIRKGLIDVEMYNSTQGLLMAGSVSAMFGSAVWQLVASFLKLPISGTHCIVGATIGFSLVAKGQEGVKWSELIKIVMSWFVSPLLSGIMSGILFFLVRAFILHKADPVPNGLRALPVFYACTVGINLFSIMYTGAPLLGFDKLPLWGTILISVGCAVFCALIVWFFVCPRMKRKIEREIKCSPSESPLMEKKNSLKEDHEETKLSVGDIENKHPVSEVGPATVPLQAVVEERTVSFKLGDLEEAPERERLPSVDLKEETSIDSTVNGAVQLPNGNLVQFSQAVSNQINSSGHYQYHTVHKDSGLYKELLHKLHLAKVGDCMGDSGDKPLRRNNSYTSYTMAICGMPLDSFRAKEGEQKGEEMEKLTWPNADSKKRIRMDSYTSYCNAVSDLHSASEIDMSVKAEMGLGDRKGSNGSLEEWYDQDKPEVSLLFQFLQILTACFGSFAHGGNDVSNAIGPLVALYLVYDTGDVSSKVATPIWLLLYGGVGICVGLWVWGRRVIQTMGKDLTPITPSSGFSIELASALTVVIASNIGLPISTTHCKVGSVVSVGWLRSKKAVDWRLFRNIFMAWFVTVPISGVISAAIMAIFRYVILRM
inactive: ibrutinib 0.022 | [1] -0.028 | ralimetinib -0.013 | [2] -0.08 | [3] 0.05 | [4] 0.072 | [5] -0.015 | [6] 0.027 | [7] 0.002 | [8] -0.054

SLC25A38 (UniProt Q96DW6)
Chain of UniProt Q96DW6 (Q96DW6 whole entry, looked up): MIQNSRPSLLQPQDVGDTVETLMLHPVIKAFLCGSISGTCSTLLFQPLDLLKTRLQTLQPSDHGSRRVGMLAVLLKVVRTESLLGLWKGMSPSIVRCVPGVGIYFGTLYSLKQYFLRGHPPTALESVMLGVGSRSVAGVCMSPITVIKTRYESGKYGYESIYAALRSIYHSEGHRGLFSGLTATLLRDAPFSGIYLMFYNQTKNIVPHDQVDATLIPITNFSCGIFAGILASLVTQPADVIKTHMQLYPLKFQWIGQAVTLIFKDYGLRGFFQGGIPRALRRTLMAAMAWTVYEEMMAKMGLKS
inactive: ibrutinib 0.061 | [1] -0.108 | ralimetinib -0.074 | [2] -0.003 | [3] -0.114 | [4] -0.153 | [5] -0.437 | [6] 0.002 | [7] 0.115 | [8] 0.04

SSB (UniProt P05455)
inactive: ibrutinib -0.007 | [1] -0.009 | ralimetinib -0.005 | [2] -0.006 | [3] 0.004 | [4] -0.015 | [5] -0.013 | [6] -0.006 | [7] 0.007 | [8] 0.006

SPAG5 (UniProt Q96R06)
inactive: ibrutinib -0.005 | [1] 0.039 | ralimetinib -0.001 | [2] 0.017 | [3] -0.013 | [4] 0.03 | [5] -0.024 | [6] -0.024 | [7] 0.008 | [8] -0.005

SMC6 (UniProt Q96SB8)
inactive: ibrutinib 0.021 | [1] -0.006 | ralimetinib 0.005 | [2] -0.012 | [3] 0.023 | [4] 0.065 | [5] 0.006 | [6] 0.006 | [7] 0.001 | [8] -0.01

SNRPD3 (UniProt P62318)
Chain of UniProt P62318 (P62318 whole entry, looked up): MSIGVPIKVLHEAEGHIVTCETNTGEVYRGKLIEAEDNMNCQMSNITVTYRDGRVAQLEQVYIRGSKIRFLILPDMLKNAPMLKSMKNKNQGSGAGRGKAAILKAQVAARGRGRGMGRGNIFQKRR
inactive: ibrutinib -0.033 | [1] 0.035 | ralimetinib 0.067 | [2] -0.018 | [3] -0.05 | [4] 0.017 | [5] 0.019 | [6] -0.012 | [7] -0.004 | [8] -0.008

STK24 (UniProt B4DR80)
inactive: ibrutinib 0.024 | ralimetinib 0.005 | [2] 0.024 | [3] 0.001 | [4] -0.019 | [5] -0.019 | [6] -0.018 | [7] -0.019 | [8] -0.018
active: [1] 0.218

SLC11A2 isoform 3 (UniProt P49281)
inactive: ibrutinib -0.032 | [1] -0.018 | ralimetinib -0.038 | [2] -0.093 | [3] 0.017 | [4] 0.242 | [5] -0.001 | [6] 0.094 | [7] 0.001 | [8] 0.003

SUZ12 (UniProt Q15022)
inactive: ibrutinib -0.043 | [1] 0.013 | ralimetinib 0.003 | [2] -0.036 | [3] 0.007 | [4] -0.023 | [5] -0.09 | [7] 0.048 | [8] -0.01
active: [6] 0.289

SMYD3 (UniProt Q9H7B4)
inactive: ibrutinib -0.009 | [1] -0.002 | ralimetinib 0.032 | [2] -0.012 | [3] 0.034 | [4] -0.037 | [5] -0.028 | [6] 0.038 | [7] 0.036 | [8] -0.027

SYNE2 isoform 2 (UniProt Q8WXH0)
inactive: ibrutinib 0 | [1] -0.003 | ralimetinib 0.018 | [2] -0.076 | [3] -0.106 | [4] -0.153 | [5] -0.047 | [6] 0.04 | [7] -0.005 | [8] 0.006

STOML2 (UniProt Q9UJZ1)
inactive: ibrutinib 0.017 | [1] -0.012 | ralimetinib -0.015 | [2] -0.028 | [3] 0.033 | [4] -0.025 | [5] -0.04 | [6] 0 | [7] 0.002 | [8] -0.006

SYNRG (UniProt Q9UMZ2)
inactive: ibrutinib -0.023 | [1] -0.028 | ralimetinib -0.016 | [2] -0.083 | [3] 0.015 | [4] -0.019 | [5] -0.018 | [6] -0.042 | [7] 0.022 | [8] -0.052

TADA3 (UniProt O75528)
inactive: ibrutinib 0.032 | [1] 0 | ralimetinib -0.013 | [2] -0.022 | [3] 0.018 | [4] -0.003 | [5] -0.005 | [6] 0.054 | [7] 0.024 | [8] -0.011

SLC27A4 (UniProt Q6P1M0)
inactive: ibrutinib -0.004 | [1] 0.029 | ralimetinib 0.009 | [2] -0.027 | [3] 0.049 | [4] 0.077 | [5] -0.042 | [6] -0.051 | [7] 0.028 | [8] 0.003

SNX6, A0A0A0MRI2
inactive: ibrutinib -0.034 | [1] 0 | ralimetinib -0.005 | [2] -0.03 | [3] -0.011 | [4] -0.032 | [5] -0.001 | [6] 0.018 | [7] 0.039 | [8] -0.004

SPATS2 (UniProt Q86XZ4)
inactive: ibrutinib -0.06 | [1] -0.069 | ralimetinib -0.018 | [2] 0.03 | [3] 0.111 | [4] 0.077 | [5] -0.061 | [6] -0.007 | [7] -0.046 | [8] -0.001

SPHK1 isoform 2 (UniProt Q9NYA1)
active: [6] -0.276
inactive: ibrutinib -0.088 | [1] 0.029 | ralimetinib 0.124 | [2] 0.061 | [3] 0.021 | [4] 0.041 | [5] 0.041 | [7] -0.061 | [8] -0.036

STK3 isoform 2 (UniProt Q13188)
Chain of UniProt Q13188 (Q13188 whole entry, looked up): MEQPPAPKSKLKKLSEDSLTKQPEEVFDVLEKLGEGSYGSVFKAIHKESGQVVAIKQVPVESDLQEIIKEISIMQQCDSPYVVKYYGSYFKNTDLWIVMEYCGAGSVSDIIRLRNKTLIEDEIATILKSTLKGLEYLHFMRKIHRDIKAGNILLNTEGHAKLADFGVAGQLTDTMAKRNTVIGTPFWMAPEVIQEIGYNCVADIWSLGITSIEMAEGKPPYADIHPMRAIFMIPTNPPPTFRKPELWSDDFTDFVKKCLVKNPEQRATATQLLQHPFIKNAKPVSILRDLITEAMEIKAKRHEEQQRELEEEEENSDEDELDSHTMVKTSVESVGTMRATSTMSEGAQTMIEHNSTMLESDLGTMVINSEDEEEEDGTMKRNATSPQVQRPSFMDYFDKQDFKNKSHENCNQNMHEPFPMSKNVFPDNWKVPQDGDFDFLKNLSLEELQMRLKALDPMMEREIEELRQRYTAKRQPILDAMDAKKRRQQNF
inactive: ibrutinib 0.11 | [1] 0.364 | ralimetinib -0.001 | [2] 0.037 | [3] 0.026 | [4] -0.005 | [5] 0 | [6] -0.025 | [7] 0.016 | [8] -0.073

SLC25A25 isoform 3 (UniProt Q6KCM7)
inactive: ibrutinib -0.015 | [1] -0.028 | ralimetinib 0.011 | [2] 0.021 | [3] 0.018 | [4] 0.022 | [5] -0.036 | [6] 0.017 | [7] -0.012 | [8] 0.034

SOAT1 (UniProt P35610)
inactive: ibrutinib 0.043 | [1] 0.017 | ralimetinib 0.151 | [2] -0.107 | [3] -0.055 | [4] -0.046 | [5] -0.022 | [6] 0.1 | [7] -0.012 | [8] 0.019

STIM1 (UniProt Q13586)
inactive: ibrutinib 0.033 | [1] 0.043 | ralimetinib 0.023 | [2] -0.021 | [3] 0.027 | [4] 0.003 | [5] 0.023 | [6] 0.001 | [7] 0.008 | [8] 0.027

SPG11 (UniProt Q96JI7)
Chain of UniProt Q96JI7 (Q96JI7 whole entry, looked up): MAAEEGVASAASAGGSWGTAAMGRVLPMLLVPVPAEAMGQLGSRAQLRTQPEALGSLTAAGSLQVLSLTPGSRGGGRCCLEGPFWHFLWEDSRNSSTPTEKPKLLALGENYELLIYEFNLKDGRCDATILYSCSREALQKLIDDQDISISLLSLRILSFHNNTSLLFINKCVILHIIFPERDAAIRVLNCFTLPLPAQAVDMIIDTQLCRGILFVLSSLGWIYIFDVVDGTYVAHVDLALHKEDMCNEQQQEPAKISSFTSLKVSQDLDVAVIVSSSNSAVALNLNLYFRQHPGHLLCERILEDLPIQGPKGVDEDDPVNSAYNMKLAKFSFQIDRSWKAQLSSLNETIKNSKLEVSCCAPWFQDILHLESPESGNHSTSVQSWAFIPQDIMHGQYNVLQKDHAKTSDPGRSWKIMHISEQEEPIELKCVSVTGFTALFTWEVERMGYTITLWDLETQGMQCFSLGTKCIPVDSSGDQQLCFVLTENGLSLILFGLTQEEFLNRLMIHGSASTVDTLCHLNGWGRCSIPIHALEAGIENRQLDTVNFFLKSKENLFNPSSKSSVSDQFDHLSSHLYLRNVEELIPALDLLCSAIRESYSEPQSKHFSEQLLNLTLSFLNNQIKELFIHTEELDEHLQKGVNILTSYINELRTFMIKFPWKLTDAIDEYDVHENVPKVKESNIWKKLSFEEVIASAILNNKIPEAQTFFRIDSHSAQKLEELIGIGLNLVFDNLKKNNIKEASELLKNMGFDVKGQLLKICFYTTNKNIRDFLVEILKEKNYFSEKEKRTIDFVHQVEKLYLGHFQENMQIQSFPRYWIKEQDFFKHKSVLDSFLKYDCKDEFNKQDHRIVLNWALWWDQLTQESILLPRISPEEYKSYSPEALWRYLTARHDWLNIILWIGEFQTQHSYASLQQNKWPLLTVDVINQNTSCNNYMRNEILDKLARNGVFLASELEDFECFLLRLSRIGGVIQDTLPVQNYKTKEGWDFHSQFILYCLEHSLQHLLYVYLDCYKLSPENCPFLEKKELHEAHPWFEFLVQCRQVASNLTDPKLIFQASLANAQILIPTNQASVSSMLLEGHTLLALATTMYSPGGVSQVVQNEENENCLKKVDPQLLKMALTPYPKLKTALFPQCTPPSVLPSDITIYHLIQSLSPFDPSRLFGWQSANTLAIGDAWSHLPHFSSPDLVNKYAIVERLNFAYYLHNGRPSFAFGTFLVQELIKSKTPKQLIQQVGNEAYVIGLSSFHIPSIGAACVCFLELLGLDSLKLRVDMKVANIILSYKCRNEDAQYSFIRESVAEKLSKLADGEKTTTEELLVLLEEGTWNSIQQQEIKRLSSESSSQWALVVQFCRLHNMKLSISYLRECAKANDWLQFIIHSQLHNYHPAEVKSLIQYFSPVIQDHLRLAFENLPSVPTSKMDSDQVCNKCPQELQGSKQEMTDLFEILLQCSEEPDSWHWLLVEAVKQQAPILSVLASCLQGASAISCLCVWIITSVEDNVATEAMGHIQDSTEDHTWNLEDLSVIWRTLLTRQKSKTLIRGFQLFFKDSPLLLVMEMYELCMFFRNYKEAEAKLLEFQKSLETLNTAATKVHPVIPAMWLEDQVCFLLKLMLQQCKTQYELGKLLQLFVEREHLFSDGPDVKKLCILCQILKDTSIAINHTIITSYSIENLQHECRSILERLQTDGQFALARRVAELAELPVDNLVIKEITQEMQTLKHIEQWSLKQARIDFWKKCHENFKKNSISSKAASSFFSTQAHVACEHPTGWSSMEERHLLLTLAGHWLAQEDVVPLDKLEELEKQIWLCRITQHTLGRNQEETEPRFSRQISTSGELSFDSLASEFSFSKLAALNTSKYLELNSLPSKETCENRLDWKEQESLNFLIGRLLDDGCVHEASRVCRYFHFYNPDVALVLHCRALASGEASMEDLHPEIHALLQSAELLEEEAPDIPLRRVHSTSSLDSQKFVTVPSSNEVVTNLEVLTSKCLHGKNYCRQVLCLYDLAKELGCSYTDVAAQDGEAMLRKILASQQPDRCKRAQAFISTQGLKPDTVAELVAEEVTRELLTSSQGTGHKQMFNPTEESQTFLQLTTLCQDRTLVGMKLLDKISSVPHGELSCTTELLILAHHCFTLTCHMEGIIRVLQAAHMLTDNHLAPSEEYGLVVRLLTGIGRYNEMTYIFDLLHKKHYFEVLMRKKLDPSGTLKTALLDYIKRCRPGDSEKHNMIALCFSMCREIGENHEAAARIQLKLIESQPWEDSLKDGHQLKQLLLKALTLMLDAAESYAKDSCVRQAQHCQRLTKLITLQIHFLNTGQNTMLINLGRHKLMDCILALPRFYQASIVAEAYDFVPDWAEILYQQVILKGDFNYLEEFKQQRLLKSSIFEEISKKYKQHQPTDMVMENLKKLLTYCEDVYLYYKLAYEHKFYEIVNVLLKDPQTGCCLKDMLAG
inactive: ibrutinib 0.077 | [1] 0.068 | ralimetinib 0.049 | [2] -0.024 | [3] -0.011 | [4] -0.048 | [5] -0.063 | [6] -0.061 | [7] 0.098 | [8] 0.007

SLC7A5 (UniProt Q01650)
Chain of UniProt Q01650 (Q01650 whole entry, looked up): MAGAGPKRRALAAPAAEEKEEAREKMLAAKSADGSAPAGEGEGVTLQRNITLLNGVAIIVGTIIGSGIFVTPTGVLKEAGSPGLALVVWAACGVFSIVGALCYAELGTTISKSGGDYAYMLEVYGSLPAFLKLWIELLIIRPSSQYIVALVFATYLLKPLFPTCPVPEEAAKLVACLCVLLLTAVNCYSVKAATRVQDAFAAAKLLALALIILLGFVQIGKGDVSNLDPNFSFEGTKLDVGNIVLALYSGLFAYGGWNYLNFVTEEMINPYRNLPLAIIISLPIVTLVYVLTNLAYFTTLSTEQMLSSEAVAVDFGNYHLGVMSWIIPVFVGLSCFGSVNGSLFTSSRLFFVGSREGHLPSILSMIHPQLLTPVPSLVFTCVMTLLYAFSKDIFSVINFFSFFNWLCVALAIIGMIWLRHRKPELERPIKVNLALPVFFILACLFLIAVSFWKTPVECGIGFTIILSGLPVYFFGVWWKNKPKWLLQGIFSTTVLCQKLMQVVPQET
inactive: ibrutinib -0.011 | [1] -0.01 | ralimetinib 0.018 | [2] -0.042 | [3] 0.036 | [4] -0.031 | [5] -0.003 | [6] 0.075 | [7] -0.043 | [8] 0

TAF9 (UniProt Q16594)
inactive: ibrutinib -0.028 | [1] 0.044 | ralimetinib 0.033 | [2] -0.057 | [3] 0.032 | [4] 0.015 | [5] 0.019 | [6] 0.027 | [7] 0.101 | [8] -0.023

Source: the supplement of paper PMC10849652
